In the library only some 19% were active in any assay of this set; here they are far more common.
Cycloheximide cs – affects cycloheximide protein synthesis inhibition readout, counter-screen; cell reporter, cycloheximide protein synthesis inhibition counterscreen; max response, %; 300,000 compounds, 12% hits; AID 2314; in the data active = max response mostly above about 13%, no sharp cut-off; inactive = mostly below about 14%; note: read at 38.3 µM for the half of the compounds with a filed dose; 0% is about no effect
Marburg entry inh – Marburg virus entry inhibition | Marburg virus pseudotyped entry inhibition, cell reporter | Potency, µM (series often up to 37.8 µM), for the others: at the top dose activity change, negative = inhibition, most hits filed as inhibitors | 300,000 compounds, 1.8% hits | AID 540276; calls by dose curve; tested in HEK293 cells; note: potency is the fitted concentration of half-maximal effect; % is set by controls: 0 for no effect and ±100 for the full control effect
Pf growth 96h – P. falciparum growth inhibition at 96 hours. P. falciparum luciferase reporter growth, 96 h. 320,000 compounds, 6.9% hits. Potency, µM (series often up to 28.7 µM), for the others: at the top dose activity change, negative = inhibition, actives largely listed as inhibitors. AID 504834; note: potency is the fitted concentration of half-maximal effect; % is set by controls: 0 for no effect and ±100 for the full control effect
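Plates of compound plus infected erythrocytes (2% hematocrit, 0.05% parasitemia final) incubate 96 hours, 37 C, 5% CO2. Detection reagent added; reduced luminescence from the parasites' luciferase reporter flags inhibition.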
Shiga inhibitor – Shiga toxin inhibition. Vero cells, Shiga toxin protein synthesis inhibition reporter. inhibition, % at 38.7 µM. 290,000 compounds, 9.2% hits. AID 2315; in the data active = inhibition mostly above about 28%, no sharp cut-off; inactive = mostly below about 43%; note: 0% is about no effect
Lassa entry inh – blocks Lassa virus binding to or entry into cells. Lassa virus pseudotype entry inhibition, cell reporter. Potency, µM (titrated, usually from 37.9 µM), without a hit: at the top dose activity change, negative = inhibition, actives largely listed as inhibitors. 300,000 compounds, 1.2% hits. AID 540256; calls by dose curve; tested in HEK293 cells; note: potency is the fitted concentration of half-maximal effect; % is set by controls: 0 for no effect and ±100 for the full control effect; nearly all actives have a fitted effect of over 50% in size
Pf growth 48h – P. falciparum growth inhibition at 48 hours (one generation). P. falciparum luciferase growth in erythrocytes, 48 h. Potency, µM (top dose mostly 28.7 µM), for the others: at the highest dose activity change, negative = inhibition, hits mostly inhibitors. 310,000 compounds, 5.9% hits. AID 504832; note: potency is the fitted concentration of half-maximal effect; % is set by controls: 0 for no effect and ±100 for the full control effect
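Here the parasites carry a stable luciferase gene and grow inside erythrocytes in Albumax-based RPMI medium with compound for one erythrocytic cycle. Activity is scored as loss of luminescent signal.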
Active calls of the source: *; [ ] = remark or other dose. Unless noted, calls come from the whole dose curve; as a rule, active = well fitted inhibition curve with a large enough effect; inconclusive = small, poorly fitted or top-dose-only effect, or another doubt; inactive = no such curve, though single readings can be large or run the other way.

What do the screens show for `Nc1cc(N)nc(SCCOc2ccccc2)n1`?
Cycloheximide cs: 36*; Marburg entry inh: 16%; Pf growth 96h: 161%; Shiga inhibitor: 55*; Lassa entry inh: 15%; Pf growth 48h: 136%

Results for N#CC1=C(C=Nc2ccccc2O)CCC1 ?
Cycloheximide cs: -3; Marburg entry inh: inconclusive; Pf growth 96h: -9%[5.75 µM]; Shiga inhibitor: -5; Lassa entry inh: -21%; Pf growth 48h: 8%

How did COc1ccc(NCC(=O)N/N=C2\CCc3ccccc32)cc1 do in these assays?
Cycloheximide cs: 29*; Marburg entry inh: 5%[46.1 µM]; Pf growth 96h: inconclusive; Shiga inhibitor: 66*; Lassa entry inh: 3%[46.1 µM]; Pf growth 48h: inconclusive

What do the screens show for `COc1ccc(Cn2c(CCC(=O)Nc3ccc(OC)c(Cl)c3)nc3cccnc32)cc1`?
Marburg entry inh: 3%[46.1 µM]; Lassa entry inh: -13%[46.1 µM]

What do the screens show for `COc1ccccc1-c1nc(-c2ccc(C)nc2OC)no1`?
Cycloheximide cs: 49*; Marburg entry inh: 2%; Pf growth 96h: -18%; Shiga inhibitor: 93*; Lassa entry inh: 18%; Pf growth 48h: 192%

What do the screens show for `O=[N+]([O-])c1cc(S(=O)(=O)C(F)(F)F)ccc1Sc1nc2ccccc2s1`?
Cycloheximide cs: -1; Marburg entry inh: inconclusive; Pf growth 96h: 9.3µM*; Shiga inhibitor: -3; Lassa entry inh: inconclusive; Pf growth 48h: inconclusive

Results for COc1ccc(CN(C(=O)Cn2nnc3ccccc32)C(C(=O)NC(C)(C)C)c2ccco2)cc1 (stereo not given) ?
Cycloheximide cs: -4; Marburg entry inh: 0%; Pf growth 96h: 4.7µM*; Shiga inhibitor: 15; Lassa entry inh: 14%; Pf growth 48h: -11%

How did CS(=O)(=O)Nn1cnc2ccccc2c1=O do in these assays?
Cycloheximide cs: 1; Marburg entry inh: inconclusive; Pf growth 96h: 176%; Shiga inhibitor: -12; Lassa entry inh: -15%; Pf growth 48h: 4%

Results for O=C(/C=C/c1ccco1)Nc1nc(-c2ccccn2)cs1 ?
Cycloheximide cs: 49*; Pf growth 96h: inconclusive; Shiga inhibitor: 53*; Pf growth 48h: inconclusive

Results for c1ccc2c(c1)nc(N1CCCCC1)c1ccccc12 ?
Cycloheximide cs: 1; Marburg entry inh: inconclusive; Pf growth 96h: 48%; Shiga inhibitor: 11; Lassa entry inh: -3%; Pf growth 48h: 34%

What do the screens show for `c1ccc(-n2cnc3ccccc32)cc1`?
Cycloheximide cs: 31; Pf growth 96h: 103%; Shiga inhibitor: 56; Pf growth 48h: 32%

What do the screens show for `C1=C(CCNc2ncnc3nc[nH]c23)CCCC1`?
Cycloheximide cs: 37*; Marburg entry inh: -41%; Pf growth 96h: inconclusive; Shiga inhibitor: 38*; Lassa entry inh: -27%; Pf growth 48h: inconclusive

Results for COc1ccc(N2CCN(C(=O)C3=NNC(=O)CC3)CC2)cc1 ?
Cycloheximide cs: -4; Marburg entry inh: -3%; Pf growth 96h: 8%; Shiga inhibitor: 27; Lassa entry inh: -1%; Pf growth 48h: -8%

Results for CCCCn1c(O)c(C=NC2CCCCC2N)c(=O)[nH]c1=O (stereo not given) ?
Cycloheximide cs: -3; Marburg entry inh: -1%; Shiga inhibitor: 13; Lassa entry inh: 9%; Pf growth 48h: -15%

How did Cc1ccc(/C=C2/CCc3c([nH]c4ccccc34)C2=O)cc1 do in these assays?
Cycloheximide cs: 29*; Marburg entry inh: inconclusive; Pf growth 96h: inactive; Shiga inhibitor: 52*; Lassa entry inh: inconclusive; Pf growth 48h: 419%

How did OCCNCCOCCOc1ccccc1-c1ccccc1 do in these assays?
Cycloheximide cs: -3; Marburg entry inh: inconclusive; Pf growth 96h: 8%; Shiga inhibitor: -12; Lassa entry inh: inconclusive; Pf growth 48h: -17%

How did Cc1ccc(/C(=N/Nc2nc3ccccc3s2)C2=C(O)c3ccccc3C2=O)cc1 do in these assays?
Cycloheximide cs: 19; Marburg entry inh: -1%[46.1 µM]; Pf growth 96h: 102%; Shiga inhibitor: 44*; Lassa entry inh: -24%; Pf growth 48h: 33%

Results for N#Cc1cc(-c2ccccc2)nn1-c1ccccc1 ?
Cycloheximide cs: 19; Marburg entry inh: inconclusive; Pf growth 96h: -5%; Shiga inhibitor: 16; Lassa entry inh: 21%; Pf growth 48h: 8%

How did CN(C)C(Cc1ccccc1)C(=O)c1ccccc1 (stereo not given) do in these assays?
Cycloheximide cs: 33*; Marburg entry inh: 8%; Pf growth 96h: inconclusive; Shiga inhibitor: 65*; Lassa entry inh: 16%; Pf growth 48h: 9%
